Drawing on PubChem BioAssay AID540259 (Broad Institute, 2011), this text covers outcome for 37 molecules.

Potency and affinity values are given separately. Active and inactive are the calls of the source.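 The calls were made as follows: active = cell killing, meaning signal decrease, with fitted half-maximal dose at or below ten times the top valid tested dose; inconclusive = poor fit, or flat curve with 30 to 70% signal loss; inactive = the rest.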

The experiment can be described thus: ATP-based viability loss in HeLa cells – cell-based, CellTiter-Glo luminescence, cherry-pick samples, cytotoxicity control for MITF activator project, dose response (AID 540259). Conditions: 24 h; series mostly up to 35 µM.
As for `CCN(CC)C(=O)CCc1nnc(Cc2cccc(C(F)(F)F)c2)o1`, the molecule was classed as inactive.

Turning to `COC(=O)c1cn(CC(=O)NCc2cccs2)c2ccccc12`, the molecule was called inactive.

With `Cc1ccc2cc(/C=N/Nc3ccc(C(=O)O)cc3)c(Cl)nc2c1`, the call was inactive. For the molecule `Cc1ccc(NC(=O)N2CCc3ccccc3C2)cc1C`, the outcome was inactive. The same measure for `CCN(CC)CC(=O)Nc1scc2c1c(=O)oc1ccccc12`: “inactive”; for `Cc1cccc(Nc2nc3c(s2)CCCC3)c1`: “inactive”; for `O=c1c2c(nc3cc(-c4ccc(Br)cc4)[nH]n13)CCCC2`: “inactive”.

In the case of `Cn1cc(Br)c(C(=O)N/N=C/c2cc3c(cc2Cl)OCO3)n1`, the result was inactive. The same measure for `c1ccc(-c2noc(CCC3CCCC3)n2)cc1`: “inactive”; for `Nc1c(C(=O)C2CC2)sc2nc3c(cc12)CCC3`: “inactive”. The same measure for `CSc1nc2ccc(NC(=O)c3cccs3)cc2s1`: “inactive”.

`O=C(O)c1ccc(N/N=C/c2cccc(C(F)(F)F)c2)cc1`: the result was inactive. `COc1ccc(NC(=O)Nc2ccc(Br)cn2)cc1`: the call was inactive. Consider `c1cnc(Nc2nc(-c3ccc4ccccc4c3)cs2)nc1`, for which the outcome was inactive. Take `O=C(Nc1ccc2c(c1)OCO2)c1cc(-c2ccccc2Cl)on1`: the call was inactive.

As to `Cc1ccc(Nc2nnc(-c3ccccc3N)o2)cc1C`, the result was inactive. The same measure for `O=C(NCCSc1ccccn1)c1ccc(Cl)cc1Cl`: “inactive”; for `COc1ccccc1C(=O)NCCC(=O)NC1CCC(C)CC1` (configuration not stated): “inactive”; for `CCCCN(C(=O)Cc1cccs1)c1nnc(-c2cccnc2)s1`: “inactive”.

Take `CCC(=O)N1CCc2nc(-c3ccccc3)sc2C1`: the molecule was classed as inactive.

As to `CN1C(=O)C2C=CC1C1C(=O)N(c3ccccc3)C(=O)C21` (configuration not stated), the molecule was called inactive. The same measure for `c1ccc2c(Nc3nnc(-c4ccncc4)s3)cccc2c1`: “inactive”; for `COc1ccc(C2Nc3ccccc3C(=O)N2c2ccc(C)cc2)cc1Cn1nnc2ccccc21` (configuration not stated): “inactive”; for `COC(=O)C(Cc1ccc(O)cc1)N1Cc2ccccc2C1=O` (configuration not stated): “inactive”.

As to `O=C(Cc1ccccc1)Nc1nc(-c2cccs2)cs1`, the result was inactive. The same measure for `COc1ccc(/C=C2\CCn3c2nc2ccccc2c3=O)cc1OC`: “inactive”; for `O=C(Cc1ccccc1)Nc1ccc2c(c1)OC1(CCCC1)O2`: “inactive”; for `COc1ccccc1/C=C/C=N/n1c(-c2ccccn2)n[nH]c1=S`: “inactive”.

For `COC(=O)c1ccc(N=NN2CCCCC2)cc1`, the result was inactive. Consider `COC(=O)c1cc(-c2ccc(OC)cc2)n[nH]1`, for which the outcome was inactive.

`Cc1nc2ccccn2c1C(=O)N/N=C/c1ccc2c(c1)OCO2`: the result was inactive. Turning to `Cc1ccc(-c2csc(C(C#N)=C3CCCC3)n2)cc1`, the result was inactive. For the molecule `CCS(=O)(=O)N1Cc2ccccc2CC1C(=O)NCc1cccc(OC)c1` (configuration not stated), the molecule was classed as inactive. The same measure for `C=CCSc1nncn1/N=C/c1ccc(OC)cc1`: “inactive”; for `CC(C)c1ccc(NC(=O)Cn2ncc3ccccc32)cc1`: “inactive”. The same measure for `c1ccc(COc2ccc(-c3csnn3)cc2)cc1`: “inactive”; for `Cc1ccc(NC(=O)CC(=O)c2ccccc2)cc1C`: “inactive”.
